Assay outcomes deposited in PubChem by The Scripps Research Institute Molecular Screening Center.
HTR5A inv ctr: inverse agonist of human HTR5A in OPRM1-OPRD1 counter-screen; HTR5A cell line, luminescence, inverse agonism; inhibition, % at 9.3 µM; actives 0.083% (n = 340,000); AID 504634; in the data active means inhibition mostly above about 23%, no sharp cut-off; inactive means mostly below about 18%;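 further: 0% = cells with DMSO and 100% = no-cell wells with DMSO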
Target sequence (P47898 whole entry, looked up): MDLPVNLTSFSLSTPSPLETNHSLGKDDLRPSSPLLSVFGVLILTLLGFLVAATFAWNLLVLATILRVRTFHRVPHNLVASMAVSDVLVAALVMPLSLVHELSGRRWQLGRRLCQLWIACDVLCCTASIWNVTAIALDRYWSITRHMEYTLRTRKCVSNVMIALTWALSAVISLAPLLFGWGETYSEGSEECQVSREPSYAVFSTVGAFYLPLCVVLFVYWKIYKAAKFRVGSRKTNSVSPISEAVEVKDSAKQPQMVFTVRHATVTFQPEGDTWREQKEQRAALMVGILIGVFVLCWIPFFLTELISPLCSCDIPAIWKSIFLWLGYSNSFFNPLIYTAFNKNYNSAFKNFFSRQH
OPRM1-OPRD1 inv: mu-delta opioid heterodimer inverse agonism | cell-based MOR-DOR heterodimer luminescence | AID 504357 | actives 0.21% (n = 340,000) | inhibition, % at 9.3 µM | P35372+P41143; in the data active means inhibition above about 22%, passing the limit was not always enough;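 further: 0% = cells with DMSO and 100% = wells without cells with DMSO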
MOR-DOR ag: OPRM1-OPRD1 heterodimerization agonism; P35372+P41143; actives 0.3% (n = 340,000); AID 504326; cells, luminescence; activation, % at 9.3 µM; in the data active means activation above about 18%;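 further: 0% = vehicle-treated cells and 100% = reference agonist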
HTR5A ag ctr: HTR5A agonism, opioid heterodimer counter-screen; P47898; HTR5A agonist assay, luminescence, cell-based; activation, % at 9.3 µM; actives 0.61% (n = 340,000); AID 504692; in the data active means activation mostly above about 9.5%, no sharp cut-off; inactive means mostly below about 7.6%;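 further: 0% = cells with vehicle only and 100% = reference agonist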
OPRM1-D1 inv cf: confirmation of human OPRM1-OPRD1 heterodimerization inverse agonists | shares compounds with OPRM1-OPRD1 inv | cells expressing OPRM1/OPRD1 heterodimer, luminescence | inhibition, % at 9.3 µM | actives 20% (n = 580) | AID 504900; in the data active means inhibition above about 32%;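 further: 0% = cells with DMSO and 100% = wells lacking cells with DMSO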
HTR5A inv count: HTR5A inverse agonism, opioid heterodimer counter-screen. inhibition, % at 9.3 µM. HTR5A-expressing cells, luminescence. 580 tested, under 10 active. shares compounds with OPRM1-OPRD1 inv; call rule not given here;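 further: 0% = cells with DMSO and 100% = no-cell wells with DMSO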
Active calls of the source: *; . = no result given. Shown are actives, neighbours in structure and some others; about 1.1% of the full set was active somewhere.

SMILES	HTR5A inv ctr	OPRM1-OPRD1 inv	MOR-DOR ag	HTR5A ag ctr	OPRM1-D1 inv cf	HTR5A inv count
Cc1ccc(C(=O)COC(=O)CNC(=O)c2ccc(Br)o2)cc1[N+](=O)[O-]	23.3	54.2*	-10.7	-5.1	-64.5	5.5
COC(=O)c1ccc(NC(=S)NC(=O)c2cccnc2)cc1	-4.1	28.2*	-5.5	-7.2	15.9	4.0
COC(=O)c1ccc(CSc2nnc(NC(=O)C3CCCO3)s2)cc1 (stereo not given)	-3.8	11.0	-2.0	1.5	.	.
CCCN1CCC(N(CCc2ccccc2)Cc2ccccc2)CC1	16.2	-6.9	1.4	-4.8	.	.
Cc1ccc(-c2nc3cnccn3c2Nc2ccc3c(c2)OCO3)cc1	-0.2	-1.4	0.2	2.6	.	.
O=C(CN1C(=O)NC2(CCCC2)C1=O)NNC(=O)c1ccc(Cl)cc1	12.9	6.7	-1.7	3.5	.	.
Cc1cccc(N=C2C(=O)Nc3c(Cl)cccc32)c1	-9.7	55.8*	-11.7	2.6	26.7	6.5
Cc1cccc(N=C2CSC(=O)N2)c1	-3.6	15.7	-3.5	2.3	.	.
CC(C)(C)c1cc(Cl)c(O)c(NC(=S)NC(=O)c2cccnc2)c1	11.6	46.7*	-10.1	-4.2	6.0	8.9
CC(=O)C1=C(O)C(=O)N(Cc2cccnc2)C1c1ccccc1 (stereo not given)	-24.1	2.8	-0.5	-8.0	.	.
CN(c1ccccc1C(=O)Nc1ccc(S(=O)(=O)N2CCOCC2)cc1)S(=O)(=O)c1ccccc1	4.9	33.2*	-6.5	3.1	-3.2	-15.4
CC(C)N1C(=O)C(O)(C2COC(C)(C)CC2=O)c2ccccc21 (stereo not given)	-11.5	10.9	-2.1	0.8	.	.
O=C1Nc2ccccc2C1=NN1CCCCCC1	19.6	38.0*	-7.4	-5.0	26.2	-2.2
Cc1cccc2c1N(CCOc1ccccc1Cl)C(=O)C2=O	0.8	34.5*	-5.7	-0.3	-0.9	-6.7
CC(C)(C)c1ccc(NNC(=O)C2CCC2)cc1	2.1	34.4*	-6.7	-3.0	1.6	-16.8
COc1ccccc1CNC(=O)N1CCN(c2ccccc2Cl)CC1	-14.0	-6.4	1.0	-2.1	.	.
CC(C)OC(=O)C(=O)NNc1ccccc1	8.2	24.0*	-3.4	-3.0	4.1	3.1
O=C(COC(=O)c1ccc(Br)o1)c1ccc(S(=O)(=O)N2CCCCC2)cc1	22.5	65.0*	-16.7	-9.0	-87.7	-4.1
CCN(CC)S(=O)(=O)c1cccc(-c2n[nH]c(=S)n2C)c1	-9.3	-7.0	1.4	3.6	.	.
O=C(COC(=O)c1ccco1)c1ccc(S(=O)(=O)N2CCCCC2)cc1	17.9	53.4*	-9.7	-2.6	9.0	9.1
CN(C)CC(=O)c1ccc(-c2ccccc2)cc1	0.1	33.5*	-6.1	-1.0	-41.8	-12.0
CC(C)OCCCNC(=O)c1ccc(CS(=O)(=O)c2cccc(C(F)(F)F)c2)o1	-5.7	23.4	-5.2	1.6	.	.
CCOC(=O)C(=O)NNc1ccc(C)cc1	-2.1	31.1*	-6.0	0.6	-1.3	19.4
Cc1ccc(NC(=O)Cn2c(O)c(N=NC(N)=O)c3ccccc32)cc1	-4.0	14.7	-2.8	1.5	.	.
O=c1[nH]c(-c2ccccn2)nc2sc(-c3ccccc3)cc12	-6.1	33.0*	-6.4	2.1	6.1	1.8
SMILES	HTR5A inv ctr	OPRM1-OPRD1 inv	MOR-DOR ag	HTR5A ag ctr	OPRM1-D1 inv cf	HTR5A inv count
CCN(CC)C(=O)Cn1c(=O)n(Cc2ccc(F)cc2)c(=O)c2sccc21	10.5	8.7	-1.8	-2.8	.	.
O=C(CCN1CCN(S(=O)(=O)c2cccc([N+](=O)[O-])c2)CC1)Nc1ccccc1F	15.3	-0.7	0.1	-2.6	.	.
CCOC(=O)C1(Cc2cccc(OC)c2)CCCN(Cc2c(C)nn(C(C)C)c2C)C1 (stereo not given)	7.3	-2.6	0.5	-6.7	.	.
Cc1ccc(S(=O)(=O)CCC(=O)OCC(=O)c2ccc(C)c(C)c2)cc1	-29.4	9.7	-1.8	2.1	.	.
Cc1ccc(-c2n[nH]c(=S)n2C)cc1Cl	18.6*	32.6*	-6.4	-6.6	2.5	11.6
NS(=O)(=O)c1cc(C(=O)OCC(=O)Nc2ccc3c(c2)OCO3)ccc1Cl	0.9	8.4	-1.6	-0.2	.	.
CN(CCC#N)C(=O)c1cc2c(Cl)nc3ccccc3c2s1	-26.6	6.2	-1.3	7.2	.	.
COc1ccc2oc(C(=O)CCC(=O)O)c(N)c2c1	18.6	-9.5	1.6	0.2	.	.
O=C(O)CSc1ccc2ccccc2n1	-4.8	-7.9	1.4	1.6	.	.
